OTUD3 inh = inhibitors of human OTUD3 deubiquitinase; OTU domain-containing protein 3 (Homo sapiens), Q5T2D3; purified OTUD3, Ub-rhodamine fluorescence, 2 h; inhibition, % at 25 µM; actives 0.7% (n = 47,000); AID 1645858, 2021
Target sequence (Q5T2D3 whole entry, looked up, the tested form may be a part): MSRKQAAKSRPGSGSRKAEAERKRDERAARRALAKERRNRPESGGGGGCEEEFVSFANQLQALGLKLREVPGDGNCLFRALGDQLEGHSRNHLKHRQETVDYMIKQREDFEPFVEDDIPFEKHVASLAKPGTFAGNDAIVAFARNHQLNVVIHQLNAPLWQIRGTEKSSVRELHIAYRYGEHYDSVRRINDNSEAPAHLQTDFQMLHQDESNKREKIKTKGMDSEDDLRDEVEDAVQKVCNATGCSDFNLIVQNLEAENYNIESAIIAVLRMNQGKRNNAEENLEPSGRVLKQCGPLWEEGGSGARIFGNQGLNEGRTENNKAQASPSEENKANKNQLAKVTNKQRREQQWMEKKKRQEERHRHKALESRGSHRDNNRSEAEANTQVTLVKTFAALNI
USP28 block = inhibitors of human USP28 deubiquitinase. Ubiquitin carboxyl-terminal hydrolase 28 (Homo sapiens), Q96RU2. actives 3% (n = 47,000). inhibition, % at 25 µM. AID 1645857, 2021. purified USP28, Ub-rhodamine cleavage fluorescence, 30 min
* hit, by the source's call; / = no result given. Most compounds without a hit are left out; they make up all but 3.3% or so of the library. Rule as the data show it: active = inhibition above about 30%; inactive = the rest.

SMILES | OTUD3 inh | USP28 block
O=C(c1ccc[nH]1)N1CCCC2(CCC(=O)N2CC2CC2)CC1 (configuration not stated) | -3 | -7
COc1cccc(NC(=O)Cn2cnc3c(c(C)c(C)n3-c3ccccc3)c2=O)c1 | 0 | 21
CS(=O)(=O)NC1CCCN(C(=O)Nc2cccc3ccccc23)C1 (configuration not stated) | 11 | 11
Cc1nc(-c2ccnn2C(C)C)cc(C2CCN(S(=O)(=O)N(C)C)CC2)n1 | 9 | 8
COc1cccc(NC(=O)c2cc(-c3cccs3)on2)c1 | -4 | 32*
CCOc1ccc2nc(SCc3cn4cc(Cl)ccc4n3)[nH]c2c1 | 2 | 41*
CC(C)c1nc2sc3c(NCc4ccco4)ncnc3c2c2c1CCC2 | -17 | 63*
O=C(NCCN1CCc2ccccc2C1)Nc1ccc(C(F)(F)F)cc1 | -3 | 46*
Cc1csc2ncc(C(=O)N3CCN(c4ccccc4F)CC3)c(=O)n12 | 38* | -9
COc1ccc(CNC(=O)C2CCCN(C(=O)c3cc(-c4cccnc4)n[nH]3)C2)cc1 (configuration not stated) | 1 | 4
Cc1sc(NC(=O)CN2CCN(c3ccccc3)CC2)c(C#N)c1C | 10 | 7
O=C(Nc1ccncc1NC(=O)c1cccc(C(F)(F)F)c1)c1cccc(C(F)(F)F)c1 | -1 | -4
Cc1cccc(-n2ccnc(SCC(=O)Nc3ccc(Cl)cc3F)c2=O)c1 | 11 | 38*
COc1cccc(NC(=O)CCc2c(C)nn(-c3cc(N4CCCCC4)ncn3)c2C)c1 | -3 | 68*
O=C(CCCn1c(=O)[nH]c2ccccc2c1=O)N1CCC(Cc2ccccc2)CC1 | -1 | 6
CCc1ccc(NC(=O)CSc2nnnn2-c2cccnc2)cc1 | 13 | 31*
O=C(c1ccco1)N1CCC[C@@H]1[C@@H](O)c1nccs1 | -6 | -4
c1ccc(CCNc2nc3ccccc3s2)cc1 | -14 | 35*
Cc1csc(-c2ccc(N3CCN(C(=O)c4cccc(C#N)c4)CC3)nc2)n1 | 14 | 15
Cc1cc(=O)sc2c1c(C)nn2-c1ccccc1 | 19 | 30*
O=C(c1ccc2c(c1)N(Cc1ccc(F)cc1)C(=O)c1ccccc1S2=O)N1CCN(c2ccccn2)CC1 (configuration not stated) | -1 | 26
COc1cc(CO)cc2c1C(=O)c1c(O)cc(O)cc1C2=O | 0 | 6
O=C(CSc1ccc(N2CCOCC2)nn1)Nc1ccc(Cl)cc1 | -12 | 4
COc1ccccc1NC(=O)c1ccc(-c2csc(C)n2)cc1 | 2 | /
CN1CC2CN(C(=O)c3ccc(F)cc3)CCN2Cc2ccccc21 (configuration not stated) | -185 | -261
SMILES | OTUD3 inh | USP28 block
COc1ccc(C(=O)Nc2ccc3c(c2)N(C(=O)C2CC2)CCC3)cc1OC | 10 | 33*
CC1(c2ccc3ccccc3c2)NC(=O)N(CCC(N)=O)C1=O (configuration not stated) | 5 | -2
Cc1cc(S(=O)(=O)[C@H]2CS(=O)(=O)C[C@@H]2NC2CCCC2)ccc1F | 7 | 0
COc1cccc(NC(=O)c2cc(CN3CCCC3)on2)c1 | -5 | 21
CN1C(=O)c2cccnc2Sc2cc(NC(=O)CCc3ccccc3)ccc21 | -10 | 7
O=C(CCSCc1cccc(F)c1)NCCc1ccc(Cl)cc1 | 11 | 15
Cc1nn2c(S(=O)(=O)NCc3ccccc3C)c(C)nc2s1 | 5 | 1
CC(C)(C)c1n[nH]c(C2CN(Cc3nnc(C4CC4)o3)CCO2)n1 (configuration not stated) | -2 | -3
Cc1nnc(NC(=O)CN2CCCCC2c2nc(C(C)C)no2)s1 (configuration not stated) | 16 | 7
Cc1nn(-c2ccc([N+](=O)[O-])cc2)c(C)c1-c1nc2ccccc2[nH]1 | 9 | 37*
CN1C[C@@H]2C[C@H](NS(=O)(=O)c3cccc(C#N)c3)CN2Cc2ccccc21 | -23 | -30
COC(=O)c1ccc(CNC(=O)c2ccc(Oc3ccccc3)cc2)cc1 | 12 | 15
CCOC(=O)C1C(=O)NC(c2ccccc2)=NC1c1ccc(C(F)(F)F)cc1 (configuration not stated) | 7 | 13
Cc1nc(Nc2nncs2)cc(C2CCCN2Cc2cccnc2)n1 (configuration not stated) | 2 | 7
O=C1Nc2cc(C(=O)N3CCCC3)ccc2NC1CS(=O)(=O)Cc1ccc(F)cc1Cl (configuration not stated) | -43 | -49
Cc1csc2ncc(C(=O)N3CCN(c4ccccc4)CC3)c(=O)n12 | -27 | -86
CCC(C)Oc1cccc(C(=O)Nc2ccc(CN3CCOCC3)cc2)c1 (configuration not stated) | -3 | 80*
Cc1nn(-c2ccccc2)c2c1[C@@H](c1ccc3c(c1)OCCO3)[C@H](NC(=O)c1ccccc1)C(=O)N2 | -7 | -10
O=C(CCc1nc(CSc2nc3ccccc3o2)no1)Nc1ccccc1F | 13 | 48*
COc1ccc(CCNC(=O)Cn2c(=O)c3sccc3n(Cc3cccc([N+](=O)[O-])c3)c2=O)cc1OC | 30 | 11
O=c1c2ccccc2oc2nc(-c3cccs3)n(-c3ccccc3)c(=O)c12 | -3 | 9
CSc1ccccc1C(=O)Nc1c(C(N)=O)oc2ccccc12 | 17 | 30*
COc1c(C)cnc(Cn2c(C(=O)OC(C)C)cc3c2ccn3-c2ccc(F)cc2)c1C | -6 | 1
